First the molecules themselves.
T1: HaloTag-ATRX ADD domain (163-292)
T1 chain: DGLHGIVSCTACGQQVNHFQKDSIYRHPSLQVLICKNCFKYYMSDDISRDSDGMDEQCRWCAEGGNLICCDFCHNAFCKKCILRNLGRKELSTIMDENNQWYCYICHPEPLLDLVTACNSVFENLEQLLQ

B1: Unmod H2A variant R N D E E L N K L L G R V (peptide)
chain: RNDEELNKLLGRV
B2: Unmod H2A variant L Q L A I R N D E E L N K (peptide)
chain: LQLAIRNDEELNK
B3: Unmod H2A variant G A G A P V Y M A A V L E (peptide)
chain: GAGAPVYMAAVLE
B4: Unmod H2A variant G N A S R D N K K T R I I (peptide)
chain: GNASRDNKKTRII
B5: Unmod H2A variant G V L P N I Q A V L L P K (peptide)
chain: GVLPNIQAVLLPK
B6: Unmod H2A variant R N D E E L N K L L G K V (peptide)
chain: RNDEELNKLLGKV
B7: Unmod H2A variant V T I A Q G G V L P N I Q (peptide)
chain: VTIAQGGVLPNIQ
B8: Unmod H2A variant G A G A P V Y L A A V L E (peptide)
chain: GAGAPVYLAAVLE
B9: Unmod H2A variant G N A A R D N K K T R I I (peptide)
chain: GNAARDNKKTRII
B10: Unmod H2A variant I Q A V L L P K K T E S H (peptide)
chain: IQAVLLPKKTESH

The results in this text go back to the supplement of paper PMC4022240.

± gives the standard deviation.

One experiment concerns the target T1, HaloTag-ATRX ADD domain (163-292). In words: peptide microarray binding signal (635 nm), min-max normalized on array (fraction of array maximum); higher = stronger binding. The note with it: peptide region: Unmod H2A variant; binder concentration: 50 nM. An outline of the steps:
(§1)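 Binding signal is the mean intensity of triplicate spots, min-max scaled within each library. Histone 13-mer peptide–cellulose conjugates were spotted in triplicate on nitrocellulose with a Cy3 tracer and blocked overnight at 4°C. Probing lasted 1 h at 4°C, either with biotin-labelled HaloTag reader fusions (10 nM to 1 μM) and streptavidin-Alexa Fluor 647 or with rabbit histone antibodies (1:10,000 to 1:2,000) and anti-rabbit Alexa 647. An Axon GenePix 4000B read signal at 635 nm and misprints at 532 nm.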
Consider B1, for which the “peptide microarray binding signal” value is 0.0189 ± 0.0014.

As for B2, the “peptide microarray binding signal” value was 0.0213 ± 0.0039.

In the case of B3, the “peptide microarray binding signal” value worked out at 0.0137 ± 0.00082.

Take B4: the “peptide microarray binding signal” value came to 0.0142 ± 0.00075.

For the molecule B5, the “peptide microarray binding signal” value worked out at 0.0417 ± 0.0058.

As to B6, the “peptide microarray binding signal” value was 0.0192 ± 0.00022.

With B7, the “peptide microarray binding signal” value amounted to 0.0238 ± 0.001.

Turning to B8, the “peptide microarray binding signal” value was 0.0133 ± 0.00042.

As to B9, the “peptide microarray binding signal” value is 0.0155 ± 0.0014.

As for B10, the “peptide microarray binding signal” value was found to be 0.0353 ± 0.0028.

Still in this experiment, the particulars now being: peptide region: Unmod H2A variant; binder concentration: 500 nM.
Regarding B1, the “peptide microarray binding signal” value is 0.00157 ± 0.00011.

Take B2: the “peptide microarray binding signal” value was determined as 0.0279 ± 0.0038.

As for B3, the “peptide microarray binding signal” value worked out at 0.0173 ± 0.0023.

For the molecule B4, the “peptide microarray binding signal” value came to 0.00895 ± 0.0037.

With B5, the “peptide microarray binding signal” value was 0.0254 ± 0.026.

For the molecule B6, the “peptide microarray binding signal” value was 0.024 ± 0.0011.

In the case of B7, the “peptide microarray binding signal” value worked out at 0.0447 ± 0.00046.

As for B8, the “peptide microarray binding signal” value came out at 0.00505 ± 0.0014.

With B9, the “peptide microarray binding signal” value was 0.0214 ± 0.0004.

In the case of B10, the “peptide microarray binding signal” value was 0.0333 ± 0.018.

In another experiment the target is HaloTag-ING2 PHD (mouse Ing2 200-280). Described as above. The following applies: peptide region: Unmod H2A variant; binder concentration: 10 nM. In short, it runs like this: as §1
For B1, the “peptide microarray binding signal” value was 0.00269 ± 9.9e-05.

As to B2, the “peptide microarray binding signal” value is 0.005968 ± 4.9e-05.

B3: the “peptide microarray binding signal” value came out at 0.0083 ± 0.0011.

On to B4, for which the “peptide microarray binding signal” value stood at 0.0031 ± 0.00011.

Consider B5, for which the “peptide microarray binding signal” value was determined as 0.0142 ± 0.0058.

In the case of B6, the “peptide microarray binding signal” value stood at 0.00513 ± 0.00017.

With B7, the “peptide microarray binding signal” value was determined as 0.0169 ± 0.00042.

Regarding B8, the “peptide microarray binding signal” value was 0.0031 ± 0.00049.

With B9, the “peptide microarray binding signal” value was determined as 0.003223 ± 1.8e-05.

For the molecule B10, the “peptide microarray binding signal” value worked out at 0.0199 ± 0.00099.

The experiment is the same for the next values; noted with them: peptide region: Unmod H2A variant; binder concentration: 100 nM.
For the molecule B1, the “peptide microarray binding signal” value was 0.0085 ± 0.00045.

With B2, the “peptide microarray binding signal” value came to 0.03182 ± 0.00024.

Consider B3, for which the “peptide microarray binding signal” value turned out to be 0.0205 ± 0.0014.

For the molecule B4, the “peptide microarray binding signal” value came to 0.00673 ± 0.00046.

For the molecule B5, the “peptide microarray binding signal” value turned out to be 0.0437 ± 0.0091.

As to B6, the “peptide microarray binding signal” value was found to be 0.00907 ± 0.002.

Take B7: the “peptide microarray binding signal” value stood at 0.0193 ± 0.0019.

Consider B8, for which the “peptide microarray binding signal” value was 0.0137 ± 0.00099.

B9: the “peptide microarray binding signal” value was 0.0051 ± 0.00053.

In the case of B10, the “peptide microarray binding signal” value came to 0.0828 ± 0.029.

In the next experiment the target is anti-H3K4me3 antibody ab8580. The experiment is described as above. The following applies: peptide region: Unmod H2A variant; binder concentration: 1:2,000 dilution. In short, it runs like this: as §1
Consider B1, for which the “peptide microarray binding signal” value came out at 0.000189 ± 4.1e-06.

As to B2, the “peptide microarray binding signal” value was found to be 0.0182 ± 0.0049.

As to B3, the “peptide microarray binding signal” value amounted to 0.00425 ± 0.00061.

Regarding B4, the “peptide microarray binding signal” value was found to be 0.000396 ± 2.5e-05.

Turning to B5, the “peptide microarray binding signal” value stood at 0.000944 ± 0.00025.

In the case of B6, the “peptide microarray binding signal” value was 0.00181 ± 0.00069.

Regarding B7, the “peptide microarray binding signal” value turned out to be 0.00821 ± 0.007.

Turning to B8, the “peptide microarray binding signal” value was found to be 0.000189 ± 8.9e-06.

Consider B9, for which the “peptide microarray binding signal” value is 0.00162 ± 0.0002.

For B10, the “peptide microarray binding signal” value was found to be 0.00283 ± 0.0019.

The same experiment, now with this note: peptide region: Unmod H2A variant; binder concentration: 1:10,000 dilution.
With B1, the “peptide microarray binding signal” value is 0.0016 ± 9.6e-05.

B2: the “peptide microarray binding signal” value was 0.00422 ± 0.00051.

Regarding B3, the “peptide microarray binding signal” value was found to be 0.0016 ± 0.00012.

As for B4, the “peptide microarray binding signal” value stood at 0.0012 ± 4.3e-05.

Turning to B5, the “peptide microarray binding signal” value was found to be 0.0081 ± 0.0012.

Consider B6, for which the “peptide microarray binding signal” value is 0.00217 ± 3.9e-05.

B7: the “peptide microarray binding signal” value came out at 0.00451 ± 0.0005.

Take B8: the “peptide microarray binding signal” value turned out to be 0.0016 ± 2.7e-05.

For B9, the “peptide microarray binding signal” value was determined as 0.000799 ± 8.3e-06.

Regarding B10, the “peptide microarray binding signal” value is 0.00371 ± 0.00028.

A further experiment addresses anti-H3K9me3 antibody ab8898. The experiment is described as above. The following applies: peptide region: Unmod H2A variant; binder concentration: 1:2,000 dilution. An outline of the steps: as §1
Consider B1, for which the “peptide microarray binding signal” value stood at 0.000604 ± 2e-05.

With B2, the “peptide microarray binding signal” value came out at 0.00439 ± 0.00042.

As to B3, the “peptide microarray binding signal” value is 0.000846 ± 4.3e-05.

Turning to B4, the “peptide microarray binding signal” value amounted to 0.000272 ± 4.9e-06.

With B5, the “peptide microarray binding signal” value stood at 0.00384 ± 0.00031.

On to B6, for which the “peptide microarray binding signal” value turned out to be 0.00159 ± 3.2e-05.

For B7, the “peptide microarray binding signal” value is 0.00338 ± 0.00037.

As for B8, the “peptide microarray binding signal” value was determined as 0.000423 ± 1.1e-05.

As for B9, the “peptide microarray binding signal” value was 0.000362 ± 6.3e-06.

In the case of B10, the “peptide microarray binding signal” value was 0.00285 ± 0.00015.

Still in this experiment, the particulars now being: peptide region: Unmod H2A variant; binder concentration: 1:10,000 dilution.
In the case of B1, the “peptide microarray binding signal” value came out at 0.00173 ± 3.3e-05.

For B2, the “peptide microarray binding signal” value was determined as 0.00588 ± 0.00021.

As for B3, the “peptide microarray binding signal” value worked out at 0.00144 ± 3.7e-05.

On to B4, for which the “peptide microarray binding signal” value amounted to 0.00075 ± 7.9e-06.

With B5, the “peptide microarray binding signal” value came to 0.0113 ± 0.0018.

Consider B6, for which the “peptide microarray binding signal” value worked out at 0.001787 ± 1.7e-05.

For the molecule B7, the “peptide microarray binding signal” value was 0.00306.

For B8, the “peptide microarray binding signal” value amounted to 0.00104 ± 2.8e-05.

Take B9: the “peptide microarray binding signal” value is 0.000577 ± 6.2e-06.

As for B10, the “peptide microarray binding signal” value was 0.0045 ± 0.00048.
